Source: PubChem BioAssay
In the library only some 0.92% were active in any assay of this set; here they are far more common.
RECQ1 helicase: qHTS Assay for Inhibitors of RecQ-Like Dna Helicase 1 (RECQ1) | ATP-dependent DNA helicase Q1 (Homo sapiens), P46063 | RECQ1 DNA unwinding, red fluorescence kinetic read | Potency, µM (series often up to 57.3 µM), for inactives: at the highest dose activity, negative = inhibition, actives largely listed as inhibitors | actives 0.54% (n = 240,000);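 also: plate controls were vehicle for no effect and no enzyme for full effect; nearly all actives have a fitted effect of over 30% in size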
Target sequence (P46063 whole entry, looked up): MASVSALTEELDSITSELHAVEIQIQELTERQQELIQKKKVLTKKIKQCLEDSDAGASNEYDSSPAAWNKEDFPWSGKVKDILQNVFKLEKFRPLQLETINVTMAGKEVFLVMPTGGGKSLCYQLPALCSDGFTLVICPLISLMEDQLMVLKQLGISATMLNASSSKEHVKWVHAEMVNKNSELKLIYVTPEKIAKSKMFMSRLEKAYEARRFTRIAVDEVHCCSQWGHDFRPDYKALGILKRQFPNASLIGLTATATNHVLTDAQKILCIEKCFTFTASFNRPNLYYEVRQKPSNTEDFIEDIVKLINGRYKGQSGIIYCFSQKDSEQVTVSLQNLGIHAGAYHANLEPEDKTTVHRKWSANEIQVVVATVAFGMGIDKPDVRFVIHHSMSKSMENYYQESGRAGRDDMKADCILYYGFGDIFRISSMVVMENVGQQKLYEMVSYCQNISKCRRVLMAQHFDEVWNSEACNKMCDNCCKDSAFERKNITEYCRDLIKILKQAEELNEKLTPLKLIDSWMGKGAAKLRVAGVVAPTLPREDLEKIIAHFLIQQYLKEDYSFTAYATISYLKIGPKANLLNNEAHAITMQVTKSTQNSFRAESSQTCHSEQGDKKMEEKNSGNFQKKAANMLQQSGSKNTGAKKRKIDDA
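RECQ1T1 50 nM; forked duplex (20 bp + 30-nt ss tails) 200 nM, ATP 2 mM final; pH 8.0, 2 mM MgCl2, 2.5 ug/ml poly(dI-dC); 15 min compound preincubation; discontinuous kinetic read over 2 h at RT.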
L3MBTL1 block: qHTS Assay for the Inhibitors of L3MBTL1; AlphaScreen L3MBTL1–H3K9me1 peptide binding; Potency, µM (top dose mostly 57.1 µM), inactives show top-dose activity, negative = inhibition, usual class: inhibitors; actives 0.66% (n = 230,000); also: nearly all actives have a fitted effect of over 60% in size
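Displacement of a biotinylated histone H3(1-15) peptide monomethylated at Lys9 (75 nM) from L3MBTL1 (50 nM) was measured by AlphaScreen after a 30 min room-temperature compound incubation; cefsulodin titration served as intraplate control.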
BLM helicase inh: qHTS Assay for Inhibitors of Bloom's syndrome helicase (BLM); recombinant BLM DNA unwinding, fluorescence dequenching; Potency, µM (top dose mostly 56.1 µM), inactives show at the highest dose activity change, negative = inhibition, actives largely listed as inhibitors; actives 0.2% (n = 350,000);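 also: plate controls were vehicle for no effect and no enzyme for full effect; nearly all actives have a fitted effect of over 35% in size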
WRN inhibitor: qHTS for Inhibitors of WRN Helicase | Bifunctional 3'-5' exonuclease/ATP-dependent helicase WRN (Homo sapiens), Q14191 | WRN helicase unwinding, fluorescent forked duplex, kinetic | actives 0.46% (n = 360,000) | Potency, µM (series often up to 114 µM), for the others: at the top dose activity change, negative = inhibition, usual class: inhibitors; also: nearly all actives have a fitted effect of over 55% in size
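Screening of the MLSMR collection measured strand separation of a quenched forked DNA duplex (100 nM) by 20 nM WRN with 2 mM ATP, all final. Compounds were preincubated with enzyme 15 min at room temperature.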
APE1 inh-1: qHTS Assay for Inhibitors of the Human Apurinic/apyrimidinic Endonuclease 1 (APE1) | recombinant APE1, TAMRA/BHQ-2 abasic DNA cleavage fluorescence | AID 2517, 2012 | DNA repair nuclease/redox regulator APEX1 (Homo sapiens), P27695 | actives 0.35% (n = 350,000) | Potency, µM (highest dose often 65.8 µM), for inactives: at the highest dose activity change, negative = inhibition, most hits filed as inhibitors;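 also: plate controls were vehicle for no effect and reference inhibitor for full effect; nearly all actives have a fitted effect of over 55% in size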
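Substrate: short duplex with […] THF abasic site, 5'-TAMRA and 3'-BHQ-2, 50 nM final. APE1 at 0.75 nM, preincubated 15 min RT with compound. Fluorescence increase from first to third read measured activity.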
DNA dye displace: Counterscreen for APE1 Inhibitors: Fluorescent Dye Displacement Assay. shares compounds with APE1 inh-1. DNA fluorescent dye displacement counterscreen, fluorescence. Potency, µM (series often up to 28.5 µM), without a hit: at the highest dose activity change, negative = inhibition, most hits filed as inhibitors. actives 7% (n = 480). AID 2564, 2010;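 also: loss of thiazole orange fluorescence as the dye is displaced from duplex DNA; 0% = ThO with dsDNA and no compound and -100% = ThO without dsDNA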
Endo IV inh: Counterscreen for APE1 Inhibitors: qHTS Assay for Inhibitors of Endonuclease IV. shares compounds with APE1 inh-1. E. coli Endo IV, fluorogenic AP-site DNA cleavage. Potency, µM (top dose mostly 27.1 µM), without a hit: at the top dose activity change, negative = inhibition, most hits filed as inhibitors. actives 4% (n = 560);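 also: plate controls were uninhibited enzyme wells for no effect and no enzyme buffer wells for full effect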
APE1 inh-2: Confirmation qHTS Assay for Inhibitors of the Human Apurinic/apyrimidinic Endonuclease 1 (APE1). shares compounds with APE1 inh-1. actives 44% (n = 750). Potency, µM (series often up to 57.1 µM), for the others: at the top dose activity change, negative = inhibition, hits mostly inhibitors. purified APE1, fluorogenic abasic-site DNA cleavage; also: nearly all actives have a fitted effect of over 30% in size
APE1 FP: qHTS FP-Based Assay for Inhibitors of the Human Apurinic/apyrimidinic Endonuclease 1 (APE1); actives 7% (n = 480); shares compounds with APE1 inh-1; APE1 binding to TAMRA-labelled double-stranded DNA, fluorescence polarization displacement; Potency, µM (highest dose often 28.5 µM), for inactives: at the highest dose activity, negative = inhibition, hits mostly inhibitors; AID 2573, 2010
An asterisk follows results filed as active; i = inactive; u = inconclusive; x = no result given; [ ] = remark or other dose. Calls follow the shape of the dose curve; as a rule, active = well fitted curve in the direction sought with a large enough effect; inconclusive = small, poorly fitted or top-dose-only effect, or another doubt; inactive = no such curve, though single readings can be large; an effect the other way counts as inactive or inconclusive. Unless noted, % is scaled to controls: 0 for no effect and ±100 for the full control effect; potency is read from the fitted curve at half-maximal effect.

SMILES	RECQ1 helicase	L3MBTL1 block	BLM helicase inh	WRN inhibitor	APE1 inh-1	APE1 inh-2	others
Cc1ccc([N+](=O)[O-])cc1-c1ccc(/C=C(\C#N)c2[nH]nc(N)c2C#N)o1	32µM*	-2%	u	u	u	7.1µM*	DNA dye displace=7.1µM*;Endo IV inh=-3%;APE1 FP=16%
COc1ccc(C(=O)c2ccc(CC#N)s2)cc1	-1%	-11%	-5%	-18%	1%	-25%
Clc1ccc(Sc2cc(Cl)c(Cl)cc2Cl)cc1	-9%	x	0%	x	1%	x
O=C(OC1Cc2c(O)cc(O)cc2OC1c1cc(O)c(O)c(O)c1-c1c(C2Oc3cc(O)cc(O)c3CC2OC(=O)c2cc(O)c(O)c(O)c2)cc(O)c(O)c1O)c1cc(O)c(O)c(O)c1 (stereo unspecified)	4.5µM*	x	7.9µM*	x	0.13µM*	0.32µM*	Endo IV inh=28µM*
Cc1ncc(CO)c(/C=N/NC(=O)c2cc(O)c(O)c(O)c2)c1O	14µM*	1.6µM*	5.6µM*	x	4µM*	u	DNA dye displace=-10%;Endo IV inh=156%;APE1 FP=5%
N#Cc1cc2nc(O)c(O)nc2cc1[N+](=O)[O-]	2%	-8%	1%	-21%	u	-82%	Endo IV inh=-10%[57.1 µM]
COc1ccccc1/C=C1\SC(=S)N(CCC(=O)Nc2ccc(C(=O)O)c(O)c2)C1=O	x	x	-9%	-11%[11.6 µM]	-3%	x
COC1C(OC(=O)/C=C/C=C/C=C/C=C/C(=O)O)CCC2(CO2)C1C1(C)OC1CC=C(C)C (stereo unspecified)	x	x	3%	x	x	x
CN1C2CCC1CC(OC(=O)c1c[nH]c3ccccc13)C2 (stereo unspecified)	u	-4%	-9%	3%	19%	-22%	Endo IV inh=-12%[57.1 µM]
O=C(CCCN1C(=O)/C(=C\c2ccco2)SC1=S)Nc1ccc2ccccc2c1	-19%	-13%	-25%	0%	-11%	x
